# Measured values as given in PubChem BioAssay AID1159580 (chemical genetic matrix, 2015).
# About 2,000 (36%) of roughly 5,500 compounds were called active. Inconclusive results (about 18%) are left out. Some of the results follow. Unmarked numbers belong to inactive results. No stated cut-off is given here; in the data, active means normalized growth mostly below about 0.91 (no sharp cut-off); inconclusive means no clear call, values can overlap the other calls; inactive means mostly above about 0.92.
# Experiment: chemical genetic growth profiling, strain panel (AID 1159580);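 further: tested at 20 µM; growth read once vehicle control cultures reached saturation at 30 °C; 1 = growth at the plate median or of vehicle wells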
# Conditions: growth OD
compound,measurement,setting,value
COc1ccc(CCN2CCC(Nc3nc4ccccc4n3Cc3ccc(F)cc3)CC2)cc1,normalized growth,"S. cerevisiae deletion strains, locus YJR066W, strain TOR1, stronger effect = lower value",0.931
same,normalized growth,"S. cerevisiae deletion strains, locus YKL009W, strain mrt4, stronger effect = lower value",0.99
same,normalized growth,"S. cerevisiae deletion strains, locus YKL068W, stronger effect = lower value",0.991
same,normalized growth,"S. cerevisiae deletion strains, locus YKL085W, strain MDH1 (second series), stronger effect = lower value",1.04
same,normalized growth,"S. cerevisiae deletion strains, locus YKL085W, strain MDH1, stronger effect = lower value",1.04
same,normalized growth,"S. cerevisiae deletion strains, locus YKL160W, strain elf1, stronger effect = lower value",0.961
same,normalized growth,"S. cerevisiae deletion strains, locus YKL190W, strain CNB1, stronger effect = lower value",0.992
same,normalized growth,"S. cerevisiae deletion strains, locus YKR001C, strain vps1, stronger effect = lower value",0.999
same,normalized growth,"S. cerevisiae deletion strains, locus YKR026C, strain gcn3, stronger effect = lower value",0.945
same,normalized growth,"S. cerevisiae deletion strains, locus YKR091W, strain srl3, stronger effect = lower value",0.987
same,normalized growth,"S. cerevisiae deletion strains, locus YLL001W, strain dnm1, stronger effect = lower value",0.954
same,normalized growth,"S. cerevisiae deletion strains, locus YLL026W, stronger effect = lower value",0.974
same,normalized growth,"S. cerevisiae deletion strains, locus YLL041C, strain sdh2, stronger effect = lower value",0.969
same,normalized growth,"S. cerevisiae deletion strains, locus YLR027C, strain aat2, stronger effect = lower value",0.978
same,normalized growth,"S. cerevisiae deletion strains, locus YLR039C, strain RIC1, stronger effect = lower value",1.19
same,normalized growth,"S. cerevisiae deletion strains, locus YLR058C, strain SHM2, stronger effect = lower value",0.974
same,normalized growth,"S. cerevisiae deletion strains, locus YLR102C, strain apc9, stronger effect = lower value",0.991
same,normalized growth,"S. cerevisiae deletion strains, locus YLR113W, strain HOG1, stronger effect = lower value",0.976
same,normalized growth,"S. cerevisiae deletion strains, locus YLR221C, strain rsa3, stronger effect = lower value",0.951
same,normalized growth,"S. cerevisiae deletion strains, locus YLR258W, strain gsy2, stronger effect = lower value",0.962
same,normalized growth,"S. cerevisiae deletion strains, locus YLR262C, strain YPT6 (second series), stronger effect = lower value",1.05
same,normalized growth,"S. cerevisiae deletion strains, locus YLR262C, strain YPT6, stronger effect = lower value",1.21
same,normalized growth,"S. cerevisiae deletion strains, locus YLR268W, strain sec22, stronger effect = lower value",0.969
same,normalized growth,"S. cerevisiae deletion strains, locus YLR320W, strain mms22, stronger effect = lower value",0.85 (active)
same,normalized growth,"S. cerevisiae deletion strains, locus YLR330W, strain CHS5, stronger effect = lower value",0.995
same,normalized growth,"S. cerevisiae deletion strains, locus YLR342W, strain FKS1 (second series), stronger effect = lower value",0.945
same,normalized growth,"S. cerevisiae deletion strains, locus YLR342W, strain FKS1, stronger effect = lower value",0.969
same,normalized growth,"S. cerevisiae deletion strains, locus YLR357W, strain rsc2, stronger effect = lower value",0.986
same,normalized growth,"S. cerevisiae deletion strains, locus YLR370C, strain arc18, stronger effect = lower value",0.892 (active)
same,normalized growth,"S. cerevisiae deletion strains, locus YLR371W, strain rom2, stronger effect = lower value",0.986
same,normalized growth,"S. cerevisiae deletion strains, locus YLR384C, strain iki3, stronger effect = lower value",1
same,normalized growth,"S. cerevisiae deletion strains, locus YLR418C, strain cdc73, stronger effect = lower value",0.943
same,normalized growth,"S. cerevisiae deletion strains, locus YML016C, strain PPZ1, stronger effect = lower value",0.979
same,normalized growth,"S. cerevisiae deletion strains, locus YML032C, strain rad52, stronger effect = lower value",0.955
same,normalized growth,"S. cerevisiae deletion strains, locus YML120C, strain ndi1, stronger effect = lower value",0.978
same,normalized growth,"S. cerevisiae deletion strains, locus YML124C, strain tub3, stronger effect = lower value",0.991
same,normalized growth,"S. cerevisiae deletion strains, locus YMR058W, strain fet3, stronger effect = lower value",0.865 (active)
same,normalized growth,"S. cerevisiae deletion strains, locus YMR078C, strain ctf18, stronger effect = lower value",0.987
same,normalized growth,"S. cerevisiae deletion strains, locus YMR125W, strain sto1, stronger effect = lower value",0.964
same,normalized growth,"S. cerevisiae deletion strains, locus YMR129W, stronger effect = lower value",0.995
same,normalized growth,"S. cerevisiae deletion strains, locus YMR205C, strain PFK2, stronger effect = lower value",0.908
same,normalized growth,"S. cerevisiae deletion strains, locus YMR223W, strain ubp8, stronger effect = lower value",0.988
same,normalized growth,"S. cerevisiae deletion strains, locus YMR231W, strain pep5, stronger effect = lower value",0.997
same,normalized growth,"S. cerevisiae deletion strains, locus YMR263W, strain SAP30, stronger effect = lower value",0.997
same,normalized growth,"S. cerevisiae deletion strains, locus YMR307W, strain GAS1, stronger effect = lower value",0.894
same,normalized growth,"S. cerevisiae deletion strains, locus YNL067W, strain RPL9B, stronger effect = lower value",0.982
same,normalized growth,"S. cerevisiae deletion strains, locus YNL071W, strain lat1, stronger effect = lower value",0.959
same,normalized growth,"S. cerevisiae deletion strains, locus YNL128W, strain TEP1, stronger effect = lower value",0.984
same,normalized growth,"S. cerevisiae deletion strains, locus YNL153C, strain GIM3, stronger effect = lower value",1
same,normalized growth,"S. cerevisiae deletion strains, locus YNL183C, strain NPR1, stronger effect = lower value",0.946
same,normalized growth,"S. cerevisiae deletion strains, locus YNL209W, strain ssb2, stronger effect = lower value",0.962
same,normalized growth,"S. cerevisiae deletion strains, locus YNL233W, strain BNI4, stronger effect = lower value",0.959
same,normalized growth,"S. cerevisiae deletion strains, locus YNL250W, strain rad50, stronger effect = lower value",0.988
same,normalized growth,"S. cerevisiae deletion strains, locus YNL271C, strain bni1, stronger effect = lower value",0.982
same,normalized growth,"S. cerevisiae deletion strains, locus YNL298W, strain CLA4, stronger effect = lower value",0.987
same,normalized growth,"S. cerevisiae deletion strains, locus YNL307C, strain MCK1, stronger effect = lower value",0.969
same,normalized growth,"S. cerevisiae deletion strains, locus YNL322C, strain KRE1 (second series), stronger effect = lower value",0.991
same,normalized growth,"S. cerevisiae deletion strains, locus YNR049C, strain mso1, stronger effect = lower value",0.96
same,normalized growth,"S. cerevisiae deletion strains, locus YNR052C, strain pop2, stronger effect = lower value",0.982
same,normalized growth,"S. cerevisiae deletion strains, locus YOL006C, strain TOP1, stronger effect = lower value",0.759
same,normalized growth,"S. cerevisiae deletion strains, locus YOL012C, strain htz1",0.955
same,normalized growth,"S. cerevisiae deletion strains, locus YOL147C, strain pex11, stronger effect = lower value",0.99
same,normalized growth,"S. cerevisiae deletion strains, locus YOR001W, strain rrp6, stronger effect = lower value",0.881 (active)
same,normalized growth,"S. cerevisiae deletion strains, locus YOR061W, strain CKA2, stronger effect = lower value",0.969
same,normalized growth,"S. cerevisiae deletion strains, locus YOR069W, strain VPS5, stronger effect = lower value",0.993
same,normalized growth,"S. cerevisiae deletion strains, locus YOR070C, strain gyp1, stronger effect = lower value",0.944
same,normalized growth,"S. cerevisiae deletion strains, locus YOR080W, strain dia2, stronger effect = lower value",1
same,normalized growth,"S. cerevisiae deletion strains, locus YOR083W, strain WHI5, stronger effect = lower value",0.927
same,normalized growth,"S. cerevisiae deletion strains, locus YOR106W, strain vam3, stronger effect = lower value",0.969
same,normalized growth,"S. cerevisiae deletion strains, locus YOR136W, strain idh2, stronger effect = lower value",0.98
same,normalized growth,"S. cerevisiae deletion strains, locus YOR144C, strain elg1, stronger effect = lower value",0.986
same,normalized growth,"S. cerevisiae deletion strains, locus YOR184W, strain ser1, stronger effect = lower value",0.953
same,normalized growth,"S. cerevisiae deletion strains, locus YOR231W, strain MKK1, stronger effect = lower value",0.973
same,normalized growth,"S. cerevisiae deletion strains, locus YOR265W, strain rbl2, stronger effect = lower value",0.993
same,normalized growth,"S. cerevisiae deletion strains, locus YOR270C, strain vph1, stronger effect = lower value",0.607 (active)
same,normalized growth,"S. cerevisiae deletion strains, locus YOR290C, strain snf2, stronger effect = lower value",0.633 (active)
same,normalized growth,"S. cerevisiae deletion strains, locus YOR316C, strain cot1, stronger effect = lower value",0.994
same,normalized growth,"S. cerevisiae deletion strains, locus YPL051W, strain arl3, stronger effect = lower value",0.968
same,normalized growth,"S. cerevisiae deletion strains, locus YPL078C, strain atp4, stronger effect = lower value",0.975
same,normalized growth,"S. cerevisiae deletion strains, locus YPL106C, strain sse1, stronger effect = lower value",0.894
same,normalized growth,"S. cerevisiae deletion strains, locus YPL240C, strain hsp82, stronger effect = lower value",0.986
same,normalized growth,"S. cerevisiae deletion strains, locus YPL241C, strain CIN2, stronger effect = lower value",0.992
same,normalized growth,"S. cerevisiae deletion strains, locus YPL256C, strain CLN2, stronger effect = lower value",0.982
same,normalized growth,"S. cerevisiae deletion strains, locus YPR119W, strain clb2, stronger effect = lower value",0.988
same,normalized growth,"S. cerevisiae deletion strains, locus YPR141C, strain kar3, stronger effect = lower value",0.991
same,normalized growth,"S. cerevisiae deletion strains, locus YPR163C, strain tif3, stronger effect = lower value",0.988
same,normalized growth,"S. cerevisiae deletion strains, locus YPR167C, strain met16, stronger effect = lower value",0.976
same,normalized growth,"S. cerevisiae deletion strains, strain wtn01, stronger effect = lower value",0.974
same,normalized growth,"S. cerevisiae strains, strain wild type, stronger effect = lower value",0.986
